Each structure is given as a SMILES string. Hit rate of the full screen: of about 4,900 compounds, about 200 (4.1%) were called active.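 The calls were made as follows: active = thallium signal drop more than 5 SD beyond the mean of the no-compound control wells, seen in both duplicate plates; inactive = the rest.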 Not all results are given here.

Inward rectifier potassium channel 2 (Mus musculus), sequence (P35561 whole entry, looked up): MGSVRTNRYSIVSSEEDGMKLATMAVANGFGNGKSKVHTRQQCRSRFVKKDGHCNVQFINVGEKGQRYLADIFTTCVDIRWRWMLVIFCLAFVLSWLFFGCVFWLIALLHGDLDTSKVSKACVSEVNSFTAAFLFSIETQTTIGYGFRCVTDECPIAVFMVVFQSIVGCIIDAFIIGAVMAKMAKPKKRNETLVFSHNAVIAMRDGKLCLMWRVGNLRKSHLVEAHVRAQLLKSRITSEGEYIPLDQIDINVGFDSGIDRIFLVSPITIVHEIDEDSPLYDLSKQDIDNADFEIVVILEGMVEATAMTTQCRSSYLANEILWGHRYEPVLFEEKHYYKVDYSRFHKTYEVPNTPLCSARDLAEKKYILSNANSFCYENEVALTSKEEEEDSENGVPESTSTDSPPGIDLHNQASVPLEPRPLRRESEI

The assay has as its target Inward rectifier potassium channel 2 (Mus musculus) (UniProt P35561). Put plainly: mouse Kir2.1 channel inhibition, confirmation, selectivity assay for KCNK9 modulator project, cell-based, HEK293, thallium flux (AID 492993).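 As to inhibition: signal is fluorescence rise after thallium addition divided by baseline fluorescence; plate controls were assay buffer only for no effect and full block by chlorpromazine control for full effect.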 The following applies: Kir2.1 cells, FluxOR thallium flux fluorescence, at 10 µM; active compounds read high.
The inhibition is how much of the control response was suppressed. Regarding `CCOC(=O)c1c(NC(=O)CSc2cn(CC)c3ccccc23)sc2c1CCC2`, the inhibition result is “inactive”. For `COc1ccc(C2CC(c3cccs3)=Nc3ccccc3S2)cc1OC` (stereo not drawn), the inhibition entry was “inactive”. As for `CCCN1C(=O)C(Cc2nc3ccccc3c(=O)n2-c2ccccc2)c2cc(C)ccc21` (stereo not drawn), the inhibition result was “inactive”. The same measure for `Cc1cc(C)cc(NC(=O)CSCc2cnn(-c3ccccc3)c2-n2cccc2)c1`: 43% (active). Consider `COc1cc(Cl)ccc1OCc1cc(C(=O)N2CC[C@@H]3CCCC[C@H]3C2)no1`, for which the inhibition result was “inactive”. `O=C(Nn1c(SCc2ccc([N+](=O)[O-])cc2)nc2ccccc2c1=O)c1ccc(F)cc1`: the inhibition entry is “inactive”. The same measure for `COc1ccc(OC)c(C(=O)c2coc3ccc(OC)cc23)c1`: “inactive”; for `Clc1cccc(-c2nc3nc4ccccc4nc3n2Cc2ccco2)c1`: “inactive”. With `CCCCC(=O)Nc1ccccc1N1CCN(c2ccc(F)cc2)CC1`, the inhibition entry was “inactive”. For `CCCCNC(=S)N/N=C1\CCCCc2ccccc21`, the inhibition result is “inactive”.

As to `O=C1/C(=C/c2ccc3c(c2)OCO3)CCC/C1=C\c1ccc2c(c1)OCO2`, the inhibition result was “inactive”. Take `COc1ccccc1N1CCN(c2ncnc3sc(C)c(-c4ccccc4)c23)CC1`: the inhibition entry was “inactive”. In the case of `CC(C)CC(COCc1ccc(Cl)cc1)N1CCN(C(=O)c2ccc(C(F)(F)F)cc2)CCC1=O` (stereo not drawn) it was “inactive”; in that of `COc1ccc(C(=O)C2CCCN(Cc3ccc4nonc4c3)C2)c(C)c1` (stereo not drawn), “inactive”; in that of `COC(=O)c1sc(-c2ccc(C(C)(C)C)cc2)cc1NC(=O)/C=C/C(=O)O`, “inactive”. The same measure for `Cc1ccc(C)c(NC(=S)NNC(=S)Nc2ccc(C(C)C)cc2)c1`: “inactive”; for `N#Cc1nc(Cc2cccc3ccccc23)oc1NCc1ccc2c(c1)OCO2`: 51% (active). For the compound `Cc1ccc(C(=O)/C=C/c2c(C)nn(-c3ccccc3)c2Cl)cc1`, the inhibition result is “inactive”.

Turning to `O=C(Nc1ccc(S(=O)(=O)N2CCCCC2)cc1)C1CCN(C(=O)c2ccc(F)cc2)CC1`, the inhibition entry was “inactive”.

In the case of `COc1ccccc1/C=C/C=N/n1c(-c2ccc(Cl)cc2Cl)n[nH]c1=S`, the inhibition entry is “inactive”. In the case of `COc1ccc(C2Nc3ccccc3C(=O)N2Cc2ccccc2)cc1Cn1nnc2ccccc21` (stereo not drawn), the inhibition entry was “inactive”. In the case of `CN(CCC(=O)Nc1cc(S(=O)(=O)N(C)C)ccc1Cl)CC(=O)Nc1ccc(F)cc1` it was “inactive”; in that of `CCCCn1ccnc1C(=O)c1cccc(S(=O)(=O)N2c3ccccc3CC2C)c1` (stereo not drawn), “inactive”. In the case of `O=C1c2ccccc2C2=Nc3ccccc3SC(c3ccccc3F)C12` (stereo not drawn) it was “inactive”. Regarding `COc1ccc(CCNc2ncnc3c2nnn3Cc2ccccc2)cc1`, the inhibition result was “inactive”. On to `CCOC(=O)[C@@H]1[C@H]2COc3ccc(Br)cc3[C@H]2N2C(=O)N(c3ccc(Cl)cc3)C(=O)[C@@]12C`, for which the inhibition result was “inactive”. In the case of `Cc1ncoc1C(=O)N1CCCC(C(=O)c2ccc3c4c(cccc24)CC3)C1` (stereo not drawn) it was “inactive”; in that of `COc1cccc(CN(C)C(=O)CC23CC4CC(CC(C4)C2)C3)c1OC`, “inactive”. For `CCOC(=O)C1(CCOc2ccccc2)CCN(Cc2cc(OC)c(O)cc2Cl)CC1`, the inhibition result is “inactive”. `O=C(NCCc1ccccc1)c1ccc2c(c1)N(Cc1ccccc1)CCS2`: the inhibition result is “inactive”. In the case of `Cc1c(C(=O)Nc2ccccn2)oc2ccc(Br)cc12` it was “inactive”. As to `COC(=O)c1cc(NC2c3ccccc3C(=O)N2c2ccc(Cl)cn2)cc(C(=O)OC)c1` (stereo not drawn), the inhibition result was “inactive”. Turning to `Cc1ccc(NC(=O)c2cc([N+](=O)[O-])ccc2Cl)c(O)c1`, the inhibition entry is “inactive”.

Turning to `O=C(Cc1ccccc1)n1nc(-c2ccccc2)nc1NCc1ccco1`, the inhibition entry is “inactive”. Regarding `CC(C)(C)NC(=O)NC(=O)CN1CCC(Cc2ccccc2)CC1`, the inhibition result was “inactive”.

Turning to `COc1ccc2c(c1)C(c1cccs1)=NNC(c1cccnc1)=N2`, the inhibition result was “inactive”. Take `Cc1ccc2c(c1)N(C(=O)CCC(=O)N1CCc3ccccc3C1)CCO2`: the inhibition entry is “inactive”. The same measure for `O=[N+]([O-])/C=C/c1ccc2c(ccn2Cc2ccccc2)c1`: 41.5% (active); for `Cc1cccc(N2CCN(C(=O)c3cccc(S(=O)(=O)N4CCc5ccccc5C4)c3)CC2C)c1` (stereo not drawn): “inactive”; for `C=CCc1cc(S(=O)(=O)c2ccc(O)c(CC=C)c2)ccc1O`: “inactive”. In the case of `CC(C)(C)C1CCC(C(=O)NCC(c2cccs2)N2CCOCC2)CC1` (stereo not drawn) it was “inactive”; in that of `COc1ccc(/C=C2\CCc3ccccc3C2=O)c(OC)c1OC`, “inactive”; in that of `COc1cccc(OC)c1C(=O)Nc1sc2c(c1C(N)=O)CCCC2`, “inactive”. Turning to `CCCC1=Nc2cc(C(=O)NCc3ccco3)ccc2Sc2ccccc21`, the inhibition entry is “inactive”. As to `O=C1CC(NNc2ccccc2)C(=O)N1c1cccc(Cl)c1` (stereo not drawn), the inhibition result was “inactive”. `COc1ccc(C(=O)Nc2ccccc2C(=O)N/N=C/c2ccccc2OC)cc1`: the inhibition entry was “inactive”. In the case of `COc1ccc(Nc2ncnc3sc(-c4ccccc4)cc23)c(OC)c1` it was “inactive”. In the case of `CC1=NN(c2cccc(Cl)c2)C(=O)C12CC(C)=C(C)CS2` (stereo not drawn), the inhibition result is “inactive”. As for `COc1cc(C(CCN2CCN(c3ccccc3)CC2)c2c(OC)cc(OC)c3ccc(=O)oc23)cc(OC)c1OC` (stereo not drawn), the inhibition entry is “inactive”. As for `Cc1ccc(S(=O)(=O)N2CCN(C(=O)COC(=O)c3c(C)cc(C)cc3C)CC2)c(C)c1`, the inhibition result was “inactive”. In the case of `COC(=O)c1cccc(C(=O)N2CCCC(Nc3ccc4c(c3)OCCO4)C2)c1` (stereo not drawn) it was “inactive”. Turning to `O=S(=O)(c1ccc(F)cc1)N1CCN(Cc2ccccc2C(F)(F)F)CC1`, the inhibition entry was “inactive”. Turning to `Cc1cccc(C(=O)Nc2ccccc2N2CCN(c3ccc(F)cc3)CC2)c1`, the inhibition entry is “inactive”.
